# Results: PubChem BioAssay AID1273 (Columbia University Molecular Screening Center, 2008)
# Hit rate of the full screen: of about 130,000 compounds, about 1,200 (0.92%) were called active.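 The calls were made as follows: active = inhibition above the mean plus 3 SD, with well images judged a real hit on visual review (cut at about 60% in these data, passing the limit was not always enough); inconclusive = inhibition over the cutoff but images rejected on review; inactive = inhibition not above the cutoff.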 For the sample, actives were picked, then their nearest neighbours and some compounds at random.
# Assay: inhibitors of insulin promoter-driven GFP, primary screen, imaging, TRM-6 cells (human fetal islet line), eGFP reporter, cell count (AID 1273;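 as to normalized cell count: cells exposed to compound for 48 h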)
# Conditions: at 2 µM, reporter expression induced with tamoxifen; inhibition: stronger effect = higher value; normalized cell count: measured here: cell count, toxicity
SMILES,inhibition,normalized cell count [%]
COC(=O)CC1=NN(c2ccccc2)C(=O)C1,0% (inactive),102
Cc1nn2c3cc(N4CCOCC4)ccc3nc2c2ccccc12,-63.5% (inactive),79.7
O=C(Nc1ccc(-c2ccc3nncn3n2)cc1)C1CCCCC1,-25% (inactive),193
Cc1cccc(NC(=O)COc2ccccc2C)n1,-406% (inactive),56.6
Cc1ccc(CNC(=O)CCNS(=O)(=O)c2ccc(Br)s2)cc1,37.5% (inactive),94.3
COc1cc(C(=O)NCc2ccc(-n3cccc3)cc2)cc(OC)c1OC,46.1% (inactive),69
COc1ccc(S(=O)(=O)Nc2c(C)n(C)n(-c3ccccc3)c2=O)cc1,22.7% (inactive),104
COc1ccc(NC(=O)CSc2nnc(-c3cccs3)n2Cc2ccco2)cc1OC,72.7% (active),109
COc1cccc(N2CCN(C3CC(=O)N(c4ccc(Cl)cc4)C3=O)CC2)c1 (configuration not stated),30.8% (inactive),118
CCCc1nc2scc(-c3ccc(C)cc3)c2c(=O)n1N,81.5% (active),78.3
CCOC(=O)c1ccc(NC(=O)C2CC(=O)Nc3nc4ccccc4n32)cc1 (configuration not stated),-36.4% (inactive),131
Nc1cccc(CCc2nc3ccccc3[nH]2)c1,17.2% (inactive),146
CN1C(=O)C(CC(=O)Nc2ccccc2)S/C1=N/c1nccs1 (configuration not stated),-107% (inactive),120
COc1ccc2oc(=O)c(C(=O)N3CCCC3)cc2c1,44.4% (inactive),107
Cc1nnsc1C(=O)Nc1cccc(Cl)c1C,50% (inactive),71.6
C=CCNC(=O)/C(=C\c1cccc([N+](=O)[O-])c1)NC(=O)c1ccccc1,-26.7% (inactive),102
CNS(=O)(=O)c1ccc(NC(=O)C2CC(=O)N(c3ccc(Cl)cc3)C2)cc1 (configuration not stated),63.6% (inactive),32.9
CCCCCN1CC(O)=C(c2ccccc2)C1=N,9.59% (inactive),61.8
N/C(=N\OC(=O)/C=C/c1ccccc1)c1ccc(Br)cc1,14.3% (inactive),133

SMILES,inhibition,normalized cell count [%]
Cc1ccc(NC(=O)N2CCC(c3nc4c(nnn4Cc4c(F)cccc4Cl)c(=O)[nH]3)CC2)cc1,6.25% (inactive),107
Cc1cc2nnc(SCC(=O)N3CCN(c4ccccc4)CC3)n2c(N)n1,74.3% (active),82.1
NC(=O)c1ccc(CN2CCC(Cc3ccccc3)CC2)cc1,-347% (inactive),40.1
O=C(CCN1CCN(C/C=C/c2ccccc2)CC1)Nc1cccc(F)c1,-57.1% (inactive),154
COc1ccc(Cn2nnc3c(=O)[nH]c(C4CCN(C(=O)c5ccccc5Cl)CC4)nc32)cc1,72.7% (active),34.3
S=C(NCc1cccnc1)Nc1ccc(Cl)cc1Cl,-31.6% (inactive),122
COC(=O)C1=C(C)N(c2ccc(Br)cc2)C(=O)/C1=C\c1ccco1,25.6% (inactive),98.3
Cn1cc([N+](=O)[O-])c(C(=O)Nc2cnn(Cc3ccc(F)cc3)c2)n1,69.2% (active),112
O=C(O)CSc1nnc(-c2ccc3c(c2)OCO3)n1-c1ccccc1,15% (inactive),96.8
C=CCSc1nc2ccccc2[nH]1,81.8% (active),184
COCC(=O)Nc1cc(C(=O)OC)cc(C(=O)OC)c1,12.8% (inactive),127
CS(=O)(=O)N1CCc2cc(C(=O)Nc3ccccc3)ccc21,43.6% (inactive),103
CCC(=O)c1cc2c(cc1NC(=O)c1cccs1)OCCO2,80% (active),106
COc1ccc(C(=O)N2CCC(C(=O)Nc3ccc(C)cc3)CC2)cc1,33.3% (inactive),85.5
CCSc1ccccc1C(=O)Nc1ccc2c(c1)OCO2,-63.2% (inactive),84.3
Cc1onc(-c2ccccc2)c1C(=O)N1CCOCC1,-90% (inactive),78.8
O=C(CSc1nc2ccccc2[nH]1)c1cccs1,42.9% (inactive),105
CCOC(=O)c1ccc(NNC(C)=O)c([N+](=O)[O-])c1,-68.4% (inactive),62.3
N/C(=N\OC(=O)COc1ccc([N+](=O)[O-])cc1)c1ccc(Br)cc1,-81.2% (inactive),113

SMILES,inhibition,normalized cell count [%]
COC(=O)Nc1c(C)n(C)n(-c2ccccc2)c1=O,13.9% (inactive),53.7
COC(=O)c1ccc(CN(c2ccccc2OC)S(=O)(=O)c2cccs2)o1,7.89% (inactive),71.6
CCCN(C(=O)CSc1nnnn1C)c1c(N)n(Cc2ccccc2)c(=O)[nH]c1=O,-90.9% (inactive),30.3
CCOC(=O)c1cc2ccccc2nc1C,57.1% (inactive),47.1
Cc1ccc(N(C(=O)Cc2cccs2)C2C=CS(=O)(=O)C2)cc1Cl (configuration not stated),15% (inactive),128
CCN(CC)Cc1c(C(=O)OC)nnn1-c1nonc1N,72.4% (active),14.1
COCCNC(=S)N1CCC(NC(=O)C23CC4CC(CC(C4)C2)C3)CC1,21.4% (inactive),106
CC(OC(=O)CCc1nc(=O)c2ccccc2n1C)C(=O)NCc1ccc2c(c1)OCO2 (configuration not stated),-58.8% (inactive),141
CCCOc1ccc(NC(=O)C2CCCNC2=O)cc1 (configuration not stated),5.71% (inactive),82.1
O=C(Cc1cccc2ccccc12)NCCC1=CCCCC1,-22.2% (inactive),92.7
Cn1nnnc1SCC(=O)N1CCN(C(c2ccccc2)c2ccccc2)CC1,-18.9% (inactive),68.2
Cc1nc2ccccc2cc1O,67.9% (active),57.9
O=C(COC(=O)c1ccc(O)cc1)Nc1nccs1,16.7% (inactive),74.1
O=C(Nc1nnc(SCc2ccccc2)s1)c1ccco1,0% (inactive),86.4
Cc1cc(C)c2c(n1)nn1c(N3CCOCC3)cc(C)nc21,74.3% (active),60.7
O=[N+]([O-])c1ccc(N2CCNCC2)cc1NCc1cccnc1,66.7% (active),150
CCCCn1nc(C(=O)Nc2ccc(S(=O)(=O)Nc3ncccn3)cc2)c2ccccc2c1=O,25% (inactive),158
COc1ccc(N2C(=O)/C(=C\c3ccco3)N=C2SCC(N)=O)cc1Cl,91.7% (active),75.5
